PubChem BioAssay AID624330 (Southern Research Specialized Biocontainment Screening …, 2012)
Out of some 340,000 compounds screened, about 2,100 (0.62%) were called active.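 The calls were made as follows: active = first-screen hits whose inhibition reached a set limit at any dose in the follow-up dose series; inconclusive = inhibition above the set first-screen limit but never retested; inactive = the rest.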 Only a sample is shown. Potency and affinity values are given separately.

target: Rac GTPase-activating protein 1 (Homo sapiens) (UniProt Q9H0H5); assay: MgcRacGAP GTPase-activating activity inhibitors, confirmation, biochemical, ADP Hunter fluorescence, primary and confirmatory (AID 624330); conditions: MgcRacGAP-stimulated Rac1 GTP hydrolysis, at 30 µM, hits give high values, GST-tagged Rac1 F28L mutant substrate;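 also: fluorescence reports GDP produced by GAP-driven GTP hydrolysis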
Sequence (Q9H0H5 whole entry, looked up): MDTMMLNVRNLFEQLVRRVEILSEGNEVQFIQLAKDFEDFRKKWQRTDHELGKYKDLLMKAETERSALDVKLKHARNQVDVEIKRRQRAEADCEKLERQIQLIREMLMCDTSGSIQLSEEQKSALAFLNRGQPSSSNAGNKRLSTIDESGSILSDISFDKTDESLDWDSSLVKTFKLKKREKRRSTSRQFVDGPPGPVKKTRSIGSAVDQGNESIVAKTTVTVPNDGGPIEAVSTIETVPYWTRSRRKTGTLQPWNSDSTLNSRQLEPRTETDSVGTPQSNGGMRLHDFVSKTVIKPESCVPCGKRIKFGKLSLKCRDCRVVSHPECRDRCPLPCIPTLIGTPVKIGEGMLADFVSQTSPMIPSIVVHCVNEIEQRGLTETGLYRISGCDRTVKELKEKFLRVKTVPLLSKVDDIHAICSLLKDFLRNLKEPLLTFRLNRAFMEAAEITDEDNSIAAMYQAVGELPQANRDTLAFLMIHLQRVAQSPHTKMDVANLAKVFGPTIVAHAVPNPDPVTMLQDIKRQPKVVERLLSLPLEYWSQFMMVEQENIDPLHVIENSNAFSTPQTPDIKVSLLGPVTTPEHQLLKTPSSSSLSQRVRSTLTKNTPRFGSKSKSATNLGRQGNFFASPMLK

inhibition, inactive:
CC(C)Cn1c(N)c(/C=N/NC(=O)c2ccc(Cl)cc2)c(=O)n(C)c1=O 14.9%
Cc1cccc(CNc2ccc(C(CC(N)=O)NC(=O)c3ccccc3)cc2[N+](=O)[O-])c1 (configuration not stated) -3.89%
O=C(CSc1nccn1-c1ccc(Cl)cc1)N1CCCc2ccccc21 4.77%
Cc1ccc(NC(=O)N2CCCc3ccccc32)cc1C 3.97%
Cc1ccc2nc(C)cc(C(=O)OCC(=O)Nc3cccnc3Cl)c2c1 5.5%
COC(=O)c1ccc(Oc2coc3cc(OCc4ccc([N+](=O)[O-])cc4)ccc3c2=O)cc1 -3.99%
CCN1CCN(CCNC(=O)Cn2c(=O)c3cccn3c3ccc(F)cc32)CC1 13.8%
C#CCNC(=O)C1=C[C@@H](C2CCCCC2)C[C@@H](OCCCCO)O1 6.51%
C=CCn1c(SCCNC(C)=O)nc2cc(-c3ccccc3)sc2c1=O -6.43%
CCN(CC)C(=O)/C=C/c1ccccc1 10.4%
CCN(CC)CCOC(=O)/C=C/c1ccccc1 8.82%
COc1cccc(CNC(=O)CCC2CCCN(C(=O)c3ccc(C)nc3)C2)c1 (configuration not stated) -7.59%
O=C1NC(=S)N/C1=C\c1ccccc1OCc1ccc(C(=O)O)cc1 7.81%
CN1C(=O)S/C(=C\c2ccccc2OCc2ccc(C(=O)O)cc2)C1=O 7.03%
CCCCC(=O)Nc1nn(CC(C)C)c2nc3ccccc3cc12 -1.14%
OCCN(Cc1ccccc1)Cc1cccc(C(F)(F)F)c1 16.5%
Cc1cc(=O)c(C(=O)O)nn1-c1cccc(C(F)(F)F)c1 6.55%
Cc1cccc(N2C(=O)CCC2=O)c1 7.43%
COCC(=O)N1CCN(c2cccc(C(F)(F)F)c2)CC1 4.48%
Cc1nnc2ccc(N3CCN(c4cccc(C(F)(F)F)c4)CC3)nn12 5.89%
FC(F)(F)c1cccc(N2CCc3cn[nH]c32)c1 12.6%
Cc1cccc(N2N=C(C(=O)O)CCC2=O)c1 -5.61%
CCOc1cccc(CN2CCN(c3cccc(C(F)(F)F)c3)CC2)c1O 0.147%
COC(=O)c1sccc1NC(=O)CN(C)NS(=O)(=O)c1ccc([N+](=O)[O-])cc1 -4.11%
CNC(=S)NCCCc1ccccc1 8.61%
C/C=C(\C)C(=O)OC1[C@H](OC(C)=O)C2(CO)C(CC1(C)C)C1=CCC3C4(C)CCC(O[C@@H]5O[C@H](C(=O)O)[C@@H](O[C@@H]6O[C@H](CO)[C@@H](O)[C@H](O)[C@H]6O)[C@H](O)[C@H]5O[C@H]5O[C@H](CO)[C@@H](O)[C@H](O)[C@H]5O)[C@](C)(CO)C4CCC3(C)[C@]1(C)C[C@H]2O (some centres not stated) 1.06%
COCCOC1CCN(C(=O)C2CCC(=O)N(CCc3ccccc3)C2)CC1 (configuration not stated) 9.57%
CCC(=O)c1ccc(CCCCCC(=O)O)s1 3.88%
O=C(O)/C=C/C(=O)Nc1ccccc1SC(F)(F)F -1%
COc1ccc([N+](=O)[O-])cc1N(CC(=O)NCCCOC(C)C)S(C)(=O)=O 7.79%
Cc1ccc(C)c(NC(=O)C2CCCN(c3cnccn3)C2)c1 (configuration not stated) 14.2%
C/C(=N\NC(=O)c1cccc(N/N=C(\C)c2ccccc2)c1)c1ccccc1 0.42%
C/C(=N\NC(=O)c1cc(O)ccc1O)c1cccc(NC(=O)c2cccc(Cl)c2)c1 25.5%
O=C(CCC1CCCN(C(=O)c2cncs2)C1)NCc1ccc(F)c(F)c1 (configuration not stated) 4.71%
CC(C)Sc1nc2ccsc2c(=O)[nH]1 8.22%
O=C(CC1CCCC1)Nc1ccc(Cl)c(S(=O)(=O)N2CCOCC2)c1 1.97%
Cc1ccnc(NC(=S)NC(=O)/C=C/c2ccc(Cl)cc2)c1 3.91%
CN(C)CCCn1c(SCc2c(Cl)cccc2Cl)nnc1-c1ccncc1 25.2%
CCOCCCn1c(SCc2ccccc2)nnc1-c1ccncc1 7.47%
Cc1cc(C)cc(NC(=O)c2cc3c(=O)n4ccccc4nc3s2)c1 7.35%
CC(C)(C)NC(=O)COC(=O)c1ccc(Cl)nc1 2.54%
COc1ccc([C@H]2CN(c3ccccc3)C(=O)[C@@H]2CC(=O)Nc2ccccc2)cc1 9.26%
COc1ccc(NC(=O)C[C@H]2C(=O)N(c3ccc(Br)cc3)C[C@@H]2c2ccc(OC)cc2)cc1 15.9%
COc1ccc(-c2csc(N(CCCN(C)C)C(=O)c3cc(OC)c(OC)c(OC)c3)n2)cc1 4.15%
O=[N+]([O-])c1ccc2c(c1)Cc1cc(F)ccc1-2 -1.78%
Nc1ccc2c(c1)Cc1cc([N+](=O)[O-])ccc1-2 14.4%
CC(C)(C)C(=O)N1CCN(c2ccc([N+](=O)[O-])cc2Cl)CC1 5.07%
O=[N+]([O-])c1ccc(N2CCN(c3ccccc3O)CC2)c(Cl)c1 -5.04%
Brc1ccc(-c2noc(C3CCCCC3)n2)cc1 11.8%
Cc1cc(C)n(-c2cccc(Cl)c2C#N)n1 7.18%
CCOC(=O)c1c(C)c(C(=O)Nc2ccc(F)cc2)c(C)n1C 1.27%
CCOC(=O)c1sc(C)c2c1NC1(CCCCCC1)NC2=O 1.2%
COc1cc(OC)c(OC)cc1/C=N/NC(=O)c1cnccn1 9.21%
COc1ccc(/C=N/NC(=O)c2cccnc2)cc1O 28.2%
COc1cc(/C=N/NC(=O)c2cnccn2)cc(OC)c1OC 3.55%
COc1cccc(/C=N/NC(=O)c2cnccn2)c1 8.84%
CSc1ccccc1NC(=O)CN1CCN(c2ccccn2)CC1 6.87%
COc1ccc2nc(C)cc(N/N=C/c3ccccc3)c2c1 19.7%
Cc1ccc2nc(C)cc(N/N=C/c3ccccc3O)c2c1 9.12%
COc1ccccc1/C=N/Nc1cc(C)nc2ccc(C)cc12 14.4%
COc1ccc2nc(C)cc(N/N=C/c3ccc(F)cc3)c2c1 13.3%
COc1ccc(OC)c(S(=O)(=O)N2CCC3(CC2)CC(=O)c2ccccc2O3)c1 8.64%
O=C(Nc1ccc(C(=O)O)cc1)/C(=C\c1ccc2c(c1)OCO2)NC(=O)c1ccccc1 -1.61%
O=C(COC(=O)c1ccc([N+](=O)[O-])o1)Nc1ccc(N2CCOCC2)cc1 10.6%
O=C(O)c1ccc(N(c2ccccc2)c2ccccc2)cc1 6.47%
C/C(=N\N(c1ccccc1)c1ccccc1)c1ccc(N)cc1 18.1%
O=C(CSc1nc2ccc(NC(=O)CSc3nnnn3-c3ccccc3)cc2s1)Nc1ccccc1 2.46%
CN(C)c1ccc(C(=O)NN2C(=O)c3ccccc3C2=O)cc1 8.64%
CN(C)c1ccc(C(=O)N2CCCC2)cc1 3.64%
C[C@@H]1CN([C@@H](C)CO)C(=O)c2cc(Br)cnc2O[C@H]1CN(C)C(=O)c1ccc2c(c1)OCO2 13.5%
Cc1cccc(NC(=O)CCCN=C2NS(=O)(=O)c3ccccc32)c1C -1.68%
Cc1ccc(N=Cc2ccc(N(C)C)cc2)cc1 3.33%
CCN(CC)c1ccc(C=N/C(C#N)=C(\N)C#N)cc1 6.79%
CN(C)c1ccc(C=Nc2ccccc2)cc1 0.89%
CN(c1ccccc1)c1ccc(/C=N/NC(=O)CC#N)cc1 10.3%
CCOc1ccc(/C=N/O)cc1 5.7%
CCN(CC)c1ccc(/C=N/NC(=O)C(O)c2ccccc2)cc1 (configuration not stated) 9.04%
CCN(CC)c1ccc(/C=N/NC(=O)CC(C)C)cc1 5.15%
NC(=S)N/N=C/c1ccccc1 11.7%
Cc1ccc(SCC(=O)n2nc(C)cc2C)cc1 3.7%
CSc1nc(NS(=O)(=O)c2ccc(F)cc2F)nn1C 6.35%
Cc1ccc(S(=O)(=O)N2CCN(C(=O)Cn3nc(C)c([N+](=O)[O-])c3C)CC2)cc1 6.68%
CC(C)Cn1c(N)c(C(=O)COC(=O)COc2cccc(C(F)(F)F)c2)c(=O)n(C)c1=O 6.32%
COC1CC(C)NC(=S)N1 (configuration not stated) 12.9%
O=C(Cn1nnc2ccccc21)N/N=C/c1ccco1 10.9%
COc1ccc(NC(=O)c2ccc3c(c2)C(=O)N(CC2CCCO2)C3=O)cc1O (configuration not stated) 0.29%
O=C(CSc1nnc(-c2ccco2)n1Cc1ccccc1)c1ccccc1 13.1%
O=C(CSc1nnc(-c2ccco2)n1Cc1ccccc1)NCc1ccccc1 5.14%
O=C(NN=Cc1ccc2c(c1)CCC2)c1ccccc1[N+](=O)[O-] 6.28%
Cc1cc(C)nc(N2N=C(CSc3ccc(Cl)cc3)CC2=O)n1 3.87%
COc1cccc(C(=O)NNC(=O)Cc2csc(N)n2)c1 10.7%
CCn1c(SCC(=O)c2[nH]c(C)c(C(C)=O)c2C)nnc1-c1ccccc1 11.9%
COc1ccc2cc(CN(C)C(=O)CN3C(=O)NC4(CCCC4)C3=O)ccc2c1 20.2%
COc1cc2c(cc1NC(=O)CCC(=O)O)oc1ccccc12 17.1%
CCCNC(=S)Nc1cc2oc3ccccc3c2cc1OC 7.43%
CNC(=S)Nc1cc2oc3ccccc3c2cc1OC 13.3%
COc1ccccc1CC(=O)Nc1cc2oc3ccccc3c2cc1OC 1.63%
